# Screening data (PubChem BioAssay)
# Cruzain inh Det: inhibitors of Trypanosoma cruzi cruzain with detergent. P25779. purified cruzain, Z-FR-AMC fluorescence, 0.01% Triton. Potency, µM, inactives show max response, negative = inhibition, actives largely listed as inhibitors. 200,000 tested, 0.43% active;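 note: plate controls were neutral wells for no effect and buffer without enzyme for full effect; nearly all actives have a fitted effect of over 40% in size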
# Target sequence (P25779 123-467 limits assumed): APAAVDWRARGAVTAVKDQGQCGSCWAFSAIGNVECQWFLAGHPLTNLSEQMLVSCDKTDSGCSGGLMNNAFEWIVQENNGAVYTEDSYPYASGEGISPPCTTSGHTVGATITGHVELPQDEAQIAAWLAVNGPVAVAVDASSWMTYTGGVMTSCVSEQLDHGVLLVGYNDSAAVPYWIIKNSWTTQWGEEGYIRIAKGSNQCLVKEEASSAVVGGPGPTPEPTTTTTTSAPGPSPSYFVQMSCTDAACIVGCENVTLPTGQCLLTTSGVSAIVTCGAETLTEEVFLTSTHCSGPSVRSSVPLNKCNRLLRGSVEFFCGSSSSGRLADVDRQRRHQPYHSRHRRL
#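 Read-out: AMC fluorescence (360 nm excitation, 450 nm emission), four reads over 2 min, first-to-third difference used. Conditions: cruzain 1.5 nM, Z-FR-AMC 2 uM, pH 5.5 acetate, 5 mM DTT, 0.01% Triton X-100.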
# Cruzain inh noDet: blocks cruzain activity in detergent-free assay. P25779. purified cruzain, Z-FR-AMC fluorescence, no detergent. Potency, µM, inactives show max response, negative = inhibition, most hits filed as inhibitors. 200,000 tested, 2.3% active;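 note: plate controls were enzyme without inhibitor for no effect and buffer without enzyme for full effect; nearly all actives have a fitted effect of over 40% in size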
#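 Purified cruzain at 1.5 nM, pre-incubated 15 min with compound at room temperature in 100 mM sodium acetate pH 5.5, 5 mM DTT, 0.00005% Triton X-100. Reaction started with 2 uM Z-FR-AMC; AMC fluorescence increase over 60 s gives rate.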
# * = called active by the depositor; ? = inconclusive. An excerpt weighted towards active compounds, which were near 2.4% of everything screened. Calls come from the whole dose curve; as a rule, active = well fitted curve in the direction sought with a large enough effect; inconclusive = small, poorly fitted or top-dose-only effect, or another doubt; inactive = no such curve, though single readings can be large; an effect the other way counts as inactive or inconclusive. Potency is the fitted concentration of half-maximal effect.
SMILES,Cruzain inh Det,Cruzain inh noDet
Cc1cccc(C(=O)Nc2nnc(S(=O)(=O)N3CCCc4ccccc43)s2)c1,-1.7%,-4.0%
Cc1c(Cl)cccc1NC(=O)Nc1ccc2snnc2c1,-7.7%,-26.5%
COC(=O)CSc1nc2cc(OC)ccc2cc1C#N,-3.1%,-10.4%
COc1ccc(CCNC(=O)c2c(O)nc3c(C)cccn3c2=O)cc1OC,-1.3%,-9.0%
CCc1ccc(-n2cc(-c3ccc([N+](=O)[O-])cc3)[nH]c2=S)cc1,-4.8%,25.1µM*
O=C(Nc1ccc(F)cc1F)c1cc2ccc3cccnc3c2[nH]1,-2.0%,25.1µM*
CC(=O)c1ccc(NC(=O)c2ccc(-c3nc(CSc4ccc(C)cc4)c(C)o3)cc2)cc1,-2.2%,?
Cc1nn(-c2ccccc2Cl)c(Cl)c1/C=N/Nc1nc2ccccc2s1,-1.9%,12.6µM*
COc1cccc(CNC(=O)c2cc3cc(C)ccc3n2C)c1,-0.1%,-9.1%
O=C(Nc1nnc(COc2ccc(Cl)cc2)s1)C1CCCO1 (stereo not given),-0.7%,-1.6%
O=C1CCc2cc(S(=O)(=O)NCc3ccc(F)cc3)cc3c2N1CC3,-1.1%,-6.3%
O=C(Nc1ccccc1)c1cc2c(-c3ccccc3)nn(-c3ccccc3)c2s1,-1.2%,?
COc1ccccc1[C@@H]1C(c2ccc(F)cc2)=NN(c2ccccc2)[C@H]1C(=O)N1CCOC1=O,-9.7%,?
CCOC(=O)c1c(N)n(-c2ccccc2CC)c2nc3ccccc3nc12,0.7%,-2.9%
Cc1ccc(-c2csc3ncnc(SCC(=O)NCc4ccc5c(c4)OCO5)c23)cc1,-0.9%,25.1µM*
Cc1cc(/C=C2\SC(=S)N(Cc3ccco3)C2=O)c(C)n1-c1ccccc1,-3.9%,10µM*
COc1cc2c(cc1OC)-c1cc(N3CCCc4ccccc43)nc(=O)n1CC2,-10.1%,20.5%
O=C(O)CCc1ccc(-c2ccc(Cl)cc2)n1-c1cccc(C(F)(F)F)c1,?,20.4%
COC(=O)C1=NN(c2ccccc2)C2(S1)S/C(=C\c1ccccc1)C(=O)N2c1ccccc1 (stereo not given),2.0%,10µM*
CN(C)S(=O)(=O)c1cccc(C(=O)N2CCc3ccccc32)c1,0.2%,-7.2%
Cc1ccc(NC(=O)Cn2c(=O)n(Cc3nc(-c4ccccc4)no3)c(=O)c3cc4c(cc32)OCO4)c(C)c1,-0.2%,-19.8%
CCOC(=O)c1[nH]c2ccc(F)cc2c1NC(=O)Nc1ccccc1OC,1.4%,7.94µM*
O=c1c2cc3c(cc2nc2sc(Nc4ccc(F)cc4F)nn12)OCO3,-1.0%,-12.3%
COc1ccccc1-c1cc(C(=O)Nc2ccc(F)cc2F)no1,1.1%,12.6µM*
CCOC(=O)C(NC(=O)CCC(=O)Nc1ccc(S(N)(=O)=O)cc1)C(O)c1ccccc1 (stereo not given),0.5%,8.9%
SMILES,Cruzain inh Det,Cruzain inh noDet
COc1ccccc1NC(=O)C1=C(C)NC(SCC(=O)c2ccc(C)cc2)=C(C#N)C1c1ccco1 (stereo not given),-9.9%,12.6µM*
CC1=C(C(=O)c2ccccc2)C(c2cn(-c3ccccc3)nc2-c2ccc(Cl)cc2)NC(=S)N1 (stereo not given),3.3%,10µM*
CCOC(=O)C1CCN(c2nc(-c3ccccc3)nc3c2oc2ccccc23)CC1,-10.1%,20µM*
CCOc1ccc(-c2cc3nc(C4CCN(C(=O)OC(C)(C)C)CC4)c(C(=O)Nc4cccc(Cl)c4C)cn3n2)cc1,-5.3%,7.94µM*
O=C(NCc1ccccc1Cl)C1CCN(S(=O)(=O)c2ccc3c(c2)CCCN3C(=O)C2CCC2)CC1,-5.4%,-1.3%
CC(=O)NCCCc1nc2ccccc2n1Cc1ccc(C)cc1,3.2%,2.1%
Cc1cccn2c(=O)c3cc(C(=O)NCCc4ccc(S(N)(=O)=O)cc4)n(C)c3nc12,-14.1%,?
CCc1nn(CC(=O)N2CCN(c3cccc(Cl)c3)CC2)c(=O)c2cc3sccc3n12,-1.6%,3.2%
CCOC(=O)c1sc(NCc2ccco2)c(-c2nc3ccccc3s2)c1N,-5.7%,?
COc1ccc(-c2cc(-c3ccc(C)cc3)nc(SCc3nnc(-c4ccccc4)o3)c2C#N)cc1OC,-0.9%,10µM*
Cc1c(-c2nsc(NC(=O)c3cccs3)n2)nnn1-c1ccc(Cl)cc1,0.1%,?
COc1ccc2nc(SCC(N)=O)[nH]c2c1,1.2%,-7.9%
CCOC(=O)c1cc(-c2ccc(OC)cc2)n(CCC(=O)NC2CCC(C)CC2)c1C (stereo not given),-5.3%,?
COC(=O)c1c(C)oc2ccc(N(C(=O)Oc3ccccc3)S(=O)(=O)c3ccc(Cl)c([N+](=O)[O-])c3)cc12,-2.9%,7.94µM*
CC(C)NC(=O)N1CCC2(CC1)CCN(C(=O)c1ccncc1)CC2,4.5%,-5.3%
CC(C)c1ccc(-c2c(C#N)c(N)nc(SCC(=O)N3CCCCCC3)c2C#N)cc1,-3.1%,-8.8%
O=C(O)Cc1ccc(NC2(c3ccccc3)C(=O)c3ccccc3C2=O)cc1,-2.7%,-16.8%
CCOc1ccc(C(=O)Nc2ccc(N3CCCC3)cc2)cc1,-14.6%,7.94µM*
CCn1c(=O)c2cc(C(=O)N(CC(C)C)CC(C)C)sc2c2ccccc21,3.1%,-9.0%
Cn1c(=O)[nH]c(=O)c2c1nc(N1CCN(c3cccc(Cl)c3)CC1)n2CCCc1ccccc1,-0.3%,12.6µM*
O=C(NC1CC(=O)N(c2ccc(Cl)cc2)C1)c1ccc(S(=O)(=O)N2CCCC2)cc1 (stereo not given),-0.7%,2.7%
CC(C)Oc1ccc(C(=O)N2CCC(c3nc4ccccc4o3)CC2)cc1,-3.8%,12.8%
COc1ccc(S(=O)(=O)n2nc(OC(=O)c3ccccc3)cc2N)cc1,-15.2%,-15.7%
O=C(Cn1cnc2c(cnn2-c2ccc(Cl)cc2)c1=O)NCCc1ccccc1,-1.3%,25.1µM*
CCOC(=O)CC(=O)CSc1nc(C)cc(C)c1C#N,2.8%,4.1%
SMILES,Cruzain inh Det,Cruzain inh noDet
Nc1cc(C(=O)OCC(=O)NCc2ccc(F)cc2)ccc1Cl,3.8%,0.1%
Cc1ccc(C(=O)C(OC(=O)CNC(=O)c2ccc(Cl)cc2)c2ccccc2)cc1 (stereo not given),6.31µM*,10µM*
COc1cc(C)ccc1OCCOc1c(Cl)cc(Cl)cc1Cl,-1.4%,-0.8%
COc1ccc(S(=O)(=O)N(C)CC(=O)Nc2ccc3c(c2)OCO3)cc1,-0.7%,-9.9%
Cc1nc(N)sc1-c1csc(N(C)c2ccc(O)cc2)n1,12.6µM*,5.01µM*
COc1ccc(CC(=O)NCCS(=O)(=O)N2CCN(c3ccccc3F)CC2)cc1OC,-1.4%,1.3%
CN1CCc2nc(NC(=O)c3cccc(S(=O)(=O)N4CCc5ccccc54)c3)sc2C1,-4.9%,15.8µM*
COC(=O)COc1ccc(S(=O)(=O)N2CCc3ccccc3C2)cc1C,-2.9%,7.7%
CCOC(=O)c1c(C)c(-c2ccccc2)n(CC(=O)NC2CCCCC2)c1C,-1.5%,5.3%
Cc1ccc(OCC(=O)Nc2ccc(-c3nc4ccc(C)cc4o3)cc2)cc1,1.0%,25.1µM*
Cc1cc(C2(c3cc(C)c(O)cc3C)OS(=O)(=O)c3ccccc32)c(C)cc1O,-8.4%,8.0%
